# In all, about 69,000 compounds went through this assay and about 1,000 (1.4%) showed an effect of 50% or more. This excerpt belongs to a sample that is enriched for strong results.
# Tested on: Leishmania donovani
# Assay: Leishmania intramacrophage assay
# Assay type: functional, organism-based
# Design: scale not given: in the data most compounds retested in dose-response had high values
structure (smiles),measurement,setting,value
Cc1csc(CN2C[C@@H]3CN(S(C)(=O)=O)CCO[C@@H]3C2)n1,Percent Effect,"30.3 µM, […]",20.2%
Cc1ccc(CN2C[C@@H]3CN(CC4CCOCC4)CCO[C@@H]3C2)s1.O=C(O)C(F)(F)F.O=C(O)C(F)(F)F,Percent Effect,"30.3 µM, […]",24.65%
Cc1csc(CN2C[C@@H]3CN(CC4CCOCC4)CCO[C@@H]3C2)n1,Percent Effect,"30.3 µM, […]",53.9%
Cc1nc(C(=O)N2CCCC2c2cncc(CN3CCCC3)n2)co1 (configuration not stated),Percent Effect,"30.3 µM, […]",16.43%
COc1ccc(CC(=O)N2CCCC(n3nc(C)cc3C)C2)cc1F (configuration not stated),Percent Effect,30 µM,18.37%
Cc1[nH]/c(=N\C(=O)c2csc(NCC(C)C)n2)sc1C,Percent Effect,"30 µM, 30.03 µM",87.72%
Cc1[nH]/c(=N\C(=O)c2csc(NC3CCCC3)n2)sc1C,Percent Effect,"30.3 µM, […]",100.1%
Cc1cs/c(=N/C(=O)c2csc(NCC(C)C)n2)[nH]1,Percent Effect,"30.3 µM, […]",8.971%
CCN(CC)C(=O)CCCNC(=O)c1csc(NC2CC2)n1,Percent Effect,"30.3 µM, […]",-2.373%
Cc1[nH]/c(=N\C(=O)c2csc(NC3CC3)n2)sc1C,Percent Effect,"30 µM, 30.03 µM",70.25%
CC(C)(C)[S+]([O-])CCNC(=O)c1csc(NC2CC2)n1 (configuration not stated),Percent Effect,"30.3 µM, […]",-31.46%
CC(C)CNc1nc(C(=O)/N=c2\[nH]nc(C(C)(C)C)s2)cs1,Percent Effect,"30 µM, 30.03 µM",-9.293%
CN1CCN(C(=O)CCc2cc(Br)cs2)CC1,Percent Effect,"30.3 µM, […]",1.944%
O=C(Cc1ccsc1)N1CCN(CC2CC2)c2ncccc2C1.O=C(O)C(F)(F)F,Percent Effect,"30.3 µM, […]",13.41%
CC(C)c1cc(C(F)(F)F)n2nc(C3CCN(S(C)(=O)=O)C3)cc2n1 (configuration not stated),Percent Effect,"30.3 µM, […]",14.63%
COc1ccc2[nH]cc(C(=O)N3C[C@@H](O)[C@H](N4CCOCC4)C3)c2c1,Percent Effect,"30.3 µM, […]",10.77%
COc1ccccc1OCc1cc(C(=O)N2CCOCC2CO)n[nH]1 (configuration not stated),Percent Effect,"30.3 µM, […]",28.86%
CCc1ccc(CN(Cc2ccccc2)CC(C)CO)nc1 (configuration not stated),Percent Effect,"30.3 µM, […]",7.862%
COCCN1CCN(C(C)c2nc(C3CC3)no2)CC1 (configuration not stated),Percent Effect,30 µM,-7.952%
CC(c1nc(C2CC2)no1)N1CCN(CCS(C)(=O)=O)CC1 (configuration not stated),Percent Effect,"30.3 µM, […]",50.3%
CC(C)OCCN1CCN(C(C)c2nc(C3CC3)no2)CC1 (configuration not stated),Percent Effect,30 µM,6.668%
Clc1snnc1CN1CCN(c2nccs2)CC1,Percent Effect,"30.3 µM, […]",-11.24%
COc1ccccc1CC(C)CC(=O)O (configuration not stated),Percent Effect,"30.3 µM, […]",41.22%
CCC(CC(=O)NS(=O)(=O)C(C)C)c1ccccc1 (configuration not stated),Percent Effect,"30.3 µM, […]",-1.743%
COc1ccccc1CC(C)CC(=O)NC(C)C (configuration not stated),Percent Effect,"30.3 µM, […]",59.88%
COc1ccccc1CC(C)CC(=O)N(C)Cc1cc(C)on1 (configuration not stated),Percent Effect,"30.3 µM, […]",6.655%
COc1ccccc1CC(=O)NS(C)(=O)=O,Percent Effect,"30 µM, 30.03 µM",11.96%
COc1ccccc1CC(C)CC(=O)NS(=O)(=O)C(C)C (configuration not stated),Percent Effect,"30.3 µM, […]",63.27%
Cc1cc(NC(=O)NCC(c2ccccc2)N2CCOCC2)n(C)n1 (configuration not stated),Percent Effect,30 µM,18.5%
C1CC(CN2CCO[C@H]3[C@H](OCC4CC4)CC[C@@H]32)CCO1.O=C(O)C(F)(F)F,Percent Effect,"30 µM, 30.03 µM",5.211%
Cc1ccc(NC(=O)CC2Cn3ncnc3NC2=O)cc1C (configuration not stated),Percent Effect,"30.3 µM, […]",22.77%
CN1CCOCC12CCN(c1ccc(C#N)cc1)CC2.O=C(O)C(F)(F)F,Percent Effect,"30.3 µM, […]",14.66%
COc1ccc(C2CCCN2C(=O)c2csc(NC(C)=O)n2)cc1 (configuration not stated),Percent Effect,"30 µM, 30.03 µM",22.16%
Cc1cc(C(=O)NCCc2nc3c(s2)CCCC3)n(C)n1,Percent Effect,"30.3 µM, […]",29.87%
O=C1CCc2cc(-c3csc(CCN4CCOC4=O)n3)c(F)cc2N1,Percent Effect,"30.3 µM, […]",-11.05%
CC(C)c1nc(C2CCCN(C(=O)c3ccc4c(c3)COC4)C2)no1 (configuration not stated),Percent Effect,30 µM,33.04%
Cc1occc1CNC(=O)C1(C)CCCN1C(=O)c1ccccc1 (configuration not stated),Percent Effect,"30.3 µM, […]",-78.28%
CC(C)C(=O)N1CCC12CCCN(C(=O)c1ccccc1)C2 (configuration not stated),Percent Effect,"30.3 µM, […]",9.102%
Cc1occc1CNC(=O)C1(C)CCCN(C(=O)c2ccccc2)C1 (configuration not stated),Percent Effect,"30.3 µM, […]",52.94%
Cc1cc(CNS(=O)(=O)CCCC#N)ccc1N(C)C,Percent Effect,"30.3 µM, […]",31.94%
CCOc1ncnc2c1CCN(Cc1csc(C)n1)CC2.O=C(O)C(F)(F)F,Percent Effect,"30.3 µM, […]",25.55%
CCOc1cc2c(cc1CNC(Cc1cccs1)c1nccs1)OCO2.Cl (configuration not stated),Percent Effect,"30.3 µM, […]",32.16%
Cc1[nH]c(-c2ccccc2)nc1C(=O)N1CCC(O)(CO)CC1,Percent Effect,"30.3 µM, […]",20.13%
Cc1[nH]c(-c2ccccc2)nc1C(=O)N1CCC2(CCCO2)CC1,Percent Effect,"30.3 µM, […]",62.09%
Cc1nccc(-c2ccccc2)c1C(=O)N1CCC2(CCCO2)CC1,Percent Effect,"30.3 µM, […]",-0.7591%
CS(=O)(=O)Cc1cccc(C(=O)N2CCCC(n3cccn3)C2)c1 (configuration not stated),Percent Effect,"30 µM, 30.03 µM",-5.751%
CCc1ccc(C(=O)N2CCC(c3nncn3CC)CC2)o1,Percent Effect,"30.3 µM, […]",-10.9%
COc1cc(CNC(=O)c2csc(Br)c2)ccn1,Percent Effect,"30.3 µM, […]",18.58%
Cc1ccc(-c2cc(CN(CC(N)=O)CC(C)C)on2)cc1,Percent Effect,"30.3 µM, […]",57.13%
Cc1cc(CN(CC(N)=O)CC(C)C)on1,Percent Effect,"30.3 µM, […]",34.94%
Cc1cc(CN(CC(N)=O)CC(C)C)no1,Percent Effect,"30.3 µM, […]",34.93%
CN(C)C(=O)CO[C@H]1CN(Cc2ccc3c(c2)OCO3)[C@@H]2COC[C@H]12.O=C(O)C(F)(F)F,Percent Effect,"30.3 µM, […]",10.2%
O=C(O)Cc1cccc(-n2ccnc2-c2ccc(Cl)s2)c1,Percent Effect,"30.3 µM, […]",-13.71%
CC(NC(=O)NCCCO)c1ccc2c(c1)NC(=O)CO2 (configuration not stated),Percent Effect,30 µM,9.165%
CC(NC(=O)C1CCN(C(C)C)CC1)c1nncn1C1CCCC1 (configuration not stated),Percent Effect,"30.3 µM, […]",38.57%
CC(NC(=O)C1CCN(C(=O)C2CC2)CC1)c1nncn1C(C)C (configuration not stated),Percent Effect,"30.3 µM, […]",27.99%
CC(NC(=O)C1CCCC1)c1nncn1C(C)C (configuration not stated),Percent Effect,"30.3 µM, […]",53.36%
Cc1ccc(CN2CCOC3(CCCN(c4cccc(F)c4)C3)C2)o1.O=C(O)C(F)(F)F.O=C(O)C(F)(F)F (configuration not stated),Percent Effect,"30.3 µM, […]",23.02%
O=C(NCCCOC1CCCCC1)C1NCCc2[nH]cnc21 (configuration not stated),Percent Effect,"30.3 µM, […]",6.477%
COC(=O)NCC(=O)N1CCC(c2cc3ccccc3[nH]2)CC1,Percent Effect,"30.3 µM, […]",11.64%
N#CCCCS(=O)(=O)NC1(c2cccc(Cl)c2)CC1,Percent Effect,"30.3 µM, […]",17.77%
CCS(=O)(=O)N1CCc2ccc(NC(=O)Nc3cccc(SC)c3)cc21,Percent Effect,"30 µM, 30.03 µM",59.71%
CCS(=O)(=O)N1CCc2ccc(NC(=O)Nc3cccc(F)c3)cc21,Percent Effect,"30.3 µM, […]",17.8%
CCS(=O)(=O)N1CCc2ccc(NC(=O)Nc3ccccc3)cc21,Percent Effect,"30.3 µM, […]",14.09%
CC(=O)N(Cc1ncc(C(C)C)o1)C1CCN(Cc2cc(C)no2)C1 (configuration not stated),Percent Effect,30 µM,25.52%
O=C1CN(C(=O)C2CN(c3ccccc3)CCO2)CCN1 (configuration not stated),Percent Effect,"30.3 µM, […]",40.28%
CC(C)n1c(=O)c2ccccc2n(CCN(C)C)c1=O.Cl,Percent Effect,"30.3 µM, […]",50.24%
O=C(NCCCN1CCCCC1)c1n[nH]c(=O)c2ccccc12,Percent Effect,"30.3 µM, […]",20.29%
CC(C)n1c(=O)c2ccccc2n(CCCN(C)C)c1=O.Cl,Percent Effect,"30.3 µM, […]",-9.627%
O=C(NCCN1CCCCCC1)c1n[nH]c(=O)c2ccccc12,Percent Effect,"30.3 µM, […]",-32.33%
CN(C)CCn1c(=O)n(C)c(=O)c2ccccc21.Cl,Percent Effect,"30.3 µM, […]",-33.87%
CC(C)n1c(=O)c2ccccc2n(CCN2CCCCC2)c1=O,Percent Effect,"30.3 µM, […]",52.87%
CCOCCn1nnc(C2(NC(=O)c3ccccc3)CCCC2)n1,Percent Effect,"30 µM, 30.03 µM",1.124%
CN(Cc1ccoc1)C(=O)C1(Oc2ccc(Cl)cc2)CCNCC1,Percent Effect,"30.3 µM, […]",-16.66%
Cc1ccc(OC2(C(=O)N(C)Cc3ccoc3)CCNCC2)cc1,Percent Effect,"30.3 µM, […]",83.11%
CN(Cc1ccncn1)C(=O)C1(Oc2ccc(Cl)cc2)CCNCC1,Percent Effect,"30.3 µM, […]",12.34%
Cc1ccc(CN2CC[C@H](c3nc4cccc(C(N)=O)c4[nH]3)C2)cc1,Percent Effect,"30.3 µM, […]",-18.93%
NC(=O)c1cccc2nc([C@H]3CCN(Cc4ccccn4)C3)[nH]c12,Percent Effect,"30.3 µM, […]",53.25%
NC(=O)c1cccc2nc([C@H]3CCN(Cc4ccccc4F)C3)[nH]c12,Percent Effect,"30.3 µM, […]",22.02%
c1ccc(C(CC2CN(Cc3c[nH]cn3)CCO2)c2ccccc2)cc1 (configuration not stated),Percent Effect,"30.3 µM, […]",20.85%
CN(C)S(=O)(=O)N(C)C(c1cccc(F)c1)c1ccccn1 (configuration not stated),Percent Effect,30 µM,24.26%
Clc1cccnc1N1CCC(C2CCN(Cc3cccnc3)CC2)C1 (configuration not stated),Percent Effect,"30.3 µM, […]",-17.23%
Clc1ccc(CN2CCC(C3CCN(Cc4cccnc4)CC3)C2)cc1 (configuration not stated),Percent Effect,"30.3 µM, […]",51.57%
Clc1ccc(N2CCC(C3CCN(Cc4cccnc4)CC3)C2)nc1 (configuration not stated),Percent Effect,"30.3 µM, […]",-2.762%
Cc1ncsc1C(=O)N(C)Cc1ccncc1,Percent Effect,"30 µM, 30.03 µM",-5.146%
Cc1ncsc1CN(Cc1ccccc1)Cc1ncc[nH]1,Percent Effect,"30.3 µM, […]",-37.36%
Cc1ncsc1CN(Cc1ccccc1)Cc1ccncc1,Percent Effect,"30.3 µM, […]",55.73%
Cc1noc(C2CCN(CC(=O)N3CCNC(=O)C3)CC2)n1,Percent Effect,"30.3 µM, […]",-15.33%
O=C(O)C1(Cc2cccc(Cl)c2)CCCN(c2ncnc3[nH]ccc23)C1 (configuration not stated),Percent Effect,"30.3 µM, […]",20.11%
CCCSc1nn(CCCN(C)C)c2nc3sc(C)c(CC)c3c(=O)n12,Percent Effect,"30.3 µM, […]",-2.726%
O=C(c1ccoc1)N1Cc2cnn(CC3CC3)c2C(COCC2CC2)C1 (configuration not stated),Percent Effect,"30.3 µM, […]",-14.05%
CC(C)C(=O)N1CCC(c2c(C(N)=O)sc3ccccc23)C1 (configuration not stated),Percent Effect,"30.3 µM, […]",2.33%
CS(=O)(=O)CCCN1CCN(C(C#N)c2ccccc2)CC1 (configuration not stated),Percent Effect,"30.3 µM, […]",16.78%
CC(C)S(=O)(=O)CCN1CCN(C(C#N)c2ccccc2)CC1 (configuration not stated),Percent Effect,"30.3 µM, […]",27.38%
CCCS(=O)(=O)CCN1CCN(C(C#N)c2ccccc2)CC1 (configuration not stated),Percent Effect,"30.3 µM, […]",50.86%
CC(C)c1nc(C2CCCN(C(=O)CCc3cscn3)C2)no1 (configuration not stated),Percent Effect,30 µM,12.46%
Cc1oncc1C(=O)NCC1(O)CCc2ccccc2C1 (configuration not stated),Percent Effect,"30.3 µM, […]",25.53%
Cc1nn(C)c(Cl)c1CNCc1cccnc1N1CCOCC1.Cl,Percent Effect,"30 µM, 30.03 µM",2.073%
Cc1nn(C)c(Cl)c1CNCc1cccnc1N1CCCCC1.Cl,Percent Effect,"30.3 µM, […]",-11.04%
Cc1nn(C)c(Cl)c1CNCc1cccnc1N1CCN(C)CC1.Cl,Percent Effect,"30 µM, 30.03 µM",52.88%
Cc1ccc(C)c(S(=O)(=O)CCNC2CCc3ncnn3C2)c1 (configuration not stated),Percent Effect,30 µM,28.38%
CCc1ncc(CN[C@@H]2CCCN(C(C)=O)[C@H]2c2ccc(C)s2)cn1.Cl,Percent Effect,"30.3 µM, […]",12.48%

# — ChEMBL document CHEMBL3988442, “University of Dundee, Small-Polar-MMV Screening Library” (2021)
